# From ChEMBL document CHEMBL1961873, “Compounds: GSK PKIS; Assays: Nanosyn kinase panel” (2012)
# Columns and labels:
# [1] = molecular target: Sphingosine kinase 1 (Homo sapiens) (UniProt Q9NYA1); details: at 1 µM;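 further: mean SPHK1 inhibition value reported from the GSK PKIS kinase panel screen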
# [2] = molecular target: T1, Sphingosine kinase 2 (Homo sapiens) (UniProt Q9NRA0); details: at 0.1 µM
# T1 sequence (whole entry): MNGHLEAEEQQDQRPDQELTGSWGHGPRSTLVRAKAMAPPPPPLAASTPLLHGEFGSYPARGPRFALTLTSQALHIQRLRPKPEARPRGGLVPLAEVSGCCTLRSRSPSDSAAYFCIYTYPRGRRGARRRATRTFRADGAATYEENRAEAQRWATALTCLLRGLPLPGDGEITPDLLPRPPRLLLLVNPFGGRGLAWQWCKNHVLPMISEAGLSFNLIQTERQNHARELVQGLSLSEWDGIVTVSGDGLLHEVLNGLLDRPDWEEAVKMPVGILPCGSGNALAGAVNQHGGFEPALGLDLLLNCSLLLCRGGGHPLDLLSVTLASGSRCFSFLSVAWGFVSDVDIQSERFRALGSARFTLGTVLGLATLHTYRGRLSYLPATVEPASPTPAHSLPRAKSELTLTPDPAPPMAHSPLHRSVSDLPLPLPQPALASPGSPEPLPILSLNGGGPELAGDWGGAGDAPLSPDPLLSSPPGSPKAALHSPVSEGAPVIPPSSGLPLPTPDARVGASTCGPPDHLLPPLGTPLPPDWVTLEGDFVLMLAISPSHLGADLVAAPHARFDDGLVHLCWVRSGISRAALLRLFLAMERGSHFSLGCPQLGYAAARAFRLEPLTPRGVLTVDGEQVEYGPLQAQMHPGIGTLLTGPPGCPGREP
# [3] = molecular target: T1, Sphingosine kinase 2 (Homo sapiens); details: at 1 µM
# [4] = molecular target: Casein kinase II subunit alpha (Homo sapiens) (UniProt P68400); details: at 0.1 µM
# [5] = molecular target: Casein kinase II subunit alpha (Homo sapiens) (UniProt P68400); details: at 1 µM
# [6] = molecular target: T2, Inhibitor of nuclear factor kappa-B kinase subunit alpha (Homo sapiens) (UniProt O15111); details: at 0.1 µM
# T2 sequence (whole entry): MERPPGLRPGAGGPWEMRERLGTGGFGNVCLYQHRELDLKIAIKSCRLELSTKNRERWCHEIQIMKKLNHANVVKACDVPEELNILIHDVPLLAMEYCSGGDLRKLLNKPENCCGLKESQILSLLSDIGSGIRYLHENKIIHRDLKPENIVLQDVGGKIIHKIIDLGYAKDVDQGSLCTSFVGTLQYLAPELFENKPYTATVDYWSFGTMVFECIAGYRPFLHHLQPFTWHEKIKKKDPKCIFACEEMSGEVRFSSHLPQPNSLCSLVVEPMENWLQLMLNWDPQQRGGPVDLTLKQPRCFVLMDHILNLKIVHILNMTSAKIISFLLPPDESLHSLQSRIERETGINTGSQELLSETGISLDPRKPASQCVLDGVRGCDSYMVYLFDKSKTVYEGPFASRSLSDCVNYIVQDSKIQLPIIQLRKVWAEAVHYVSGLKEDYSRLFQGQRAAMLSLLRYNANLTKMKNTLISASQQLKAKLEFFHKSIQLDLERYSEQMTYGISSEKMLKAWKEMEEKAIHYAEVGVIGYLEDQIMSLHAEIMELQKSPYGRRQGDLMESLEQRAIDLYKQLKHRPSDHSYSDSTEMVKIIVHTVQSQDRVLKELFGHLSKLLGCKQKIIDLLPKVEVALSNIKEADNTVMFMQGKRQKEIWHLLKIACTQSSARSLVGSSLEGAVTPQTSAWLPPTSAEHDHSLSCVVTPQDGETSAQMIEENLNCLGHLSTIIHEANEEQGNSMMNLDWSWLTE
# [7] = molecular target: T2, Inhibitor of nuclear factor kappa-B kinase subunit alpha (Homo sapiens); details: at 1 µM
# [8] = molecular target: T3, Inhibitor of nuclear factor kappa-B kinase subunit beta (Homo sapiens) (UniProt O14920); details: at 0.1 µM
# T3 sequence (whole entry): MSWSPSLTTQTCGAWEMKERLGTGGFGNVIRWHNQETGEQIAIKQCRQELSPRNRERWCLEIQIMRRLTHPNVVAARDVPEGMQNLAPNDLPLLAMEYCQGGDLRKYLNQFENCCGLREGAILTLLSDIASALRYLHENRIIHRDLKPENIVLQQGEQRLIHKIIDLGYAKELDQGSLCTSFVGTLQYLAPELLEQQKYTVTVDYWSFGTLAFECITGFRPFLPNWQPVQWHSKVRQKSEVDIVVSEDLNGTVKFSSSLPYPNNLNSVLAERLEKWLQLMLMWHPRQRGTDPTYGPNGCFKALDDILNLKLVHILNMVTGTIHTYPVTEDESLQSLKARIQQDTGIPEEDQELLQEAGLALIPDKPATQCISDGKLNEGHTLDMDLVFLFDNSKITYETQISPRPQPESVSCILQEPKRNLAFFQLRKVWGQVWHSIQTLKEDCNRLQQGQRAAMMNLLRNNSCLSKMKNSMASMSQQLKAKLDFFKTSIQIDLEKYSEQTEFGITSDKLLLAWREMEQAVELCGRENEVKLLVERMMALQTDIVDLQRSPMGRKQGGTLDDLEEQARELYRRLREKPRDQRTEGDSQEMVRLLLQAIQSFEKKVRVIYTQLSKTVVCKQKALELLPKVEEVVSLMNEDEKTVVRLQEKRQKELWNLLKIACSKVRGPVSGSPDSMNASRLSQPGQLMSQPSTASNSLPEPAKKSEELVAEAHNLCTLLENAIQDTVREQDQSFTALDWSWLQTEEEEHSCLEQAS
# [9] = molecular target: T3, Inhibitor of nuclear factor kappa-B kinase subunit beta (Homo sapiens); details: at 1 µM
# [10] = molecular target: T4, Inhibitor of nuclear factor kappa-B kinase subunit epsilon (Homo sapiens) (UniProt Q14164); details: at 0.1 µM
# T4 sequence (whole entry): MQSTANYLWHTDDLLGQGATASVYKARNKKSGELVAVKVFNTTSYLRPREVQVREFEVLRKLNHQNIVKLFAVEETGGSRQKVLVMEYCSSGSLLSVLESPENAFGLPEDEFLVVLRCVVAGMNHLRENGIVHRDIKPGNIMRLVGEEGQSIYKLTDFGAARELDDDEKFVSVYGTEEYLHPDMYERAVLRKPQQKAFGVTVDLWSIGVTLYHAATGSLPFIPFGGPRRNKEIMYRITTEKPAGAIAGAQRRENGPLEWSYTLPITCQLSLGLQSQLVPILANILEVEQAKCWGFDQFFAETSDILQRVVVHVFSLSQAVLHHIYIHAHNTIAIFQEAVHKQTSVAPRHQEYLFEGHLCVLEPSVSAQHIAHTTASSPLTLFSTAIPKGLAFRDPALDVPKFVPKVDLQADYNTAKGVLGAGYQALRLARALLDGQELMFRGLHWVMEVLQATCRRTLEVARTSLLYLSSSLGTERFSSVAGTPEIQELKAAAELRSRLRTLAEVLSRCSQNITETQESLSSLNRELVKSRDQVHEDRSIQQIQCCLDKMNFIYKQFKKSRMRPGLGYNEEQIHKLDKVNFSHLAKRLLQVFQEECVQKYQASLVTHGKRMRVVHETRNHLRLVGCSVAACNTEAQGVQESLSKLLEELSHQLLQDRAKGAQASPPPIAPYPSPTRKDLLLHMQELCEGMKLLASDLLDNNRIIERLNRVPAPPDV
# [11] = molecular target: T4, Inhibitor of nuclear factor kappa-B kinase subunit epsilon (Homo sapiens); details: at 1 µM
# [12] = molecular target: T5, Serine/threonine-protein kinase Nek1 (Homo sapiens) (UniProt Q96PY6); details: at 0.1 µM
# T5 sequence (whole entry): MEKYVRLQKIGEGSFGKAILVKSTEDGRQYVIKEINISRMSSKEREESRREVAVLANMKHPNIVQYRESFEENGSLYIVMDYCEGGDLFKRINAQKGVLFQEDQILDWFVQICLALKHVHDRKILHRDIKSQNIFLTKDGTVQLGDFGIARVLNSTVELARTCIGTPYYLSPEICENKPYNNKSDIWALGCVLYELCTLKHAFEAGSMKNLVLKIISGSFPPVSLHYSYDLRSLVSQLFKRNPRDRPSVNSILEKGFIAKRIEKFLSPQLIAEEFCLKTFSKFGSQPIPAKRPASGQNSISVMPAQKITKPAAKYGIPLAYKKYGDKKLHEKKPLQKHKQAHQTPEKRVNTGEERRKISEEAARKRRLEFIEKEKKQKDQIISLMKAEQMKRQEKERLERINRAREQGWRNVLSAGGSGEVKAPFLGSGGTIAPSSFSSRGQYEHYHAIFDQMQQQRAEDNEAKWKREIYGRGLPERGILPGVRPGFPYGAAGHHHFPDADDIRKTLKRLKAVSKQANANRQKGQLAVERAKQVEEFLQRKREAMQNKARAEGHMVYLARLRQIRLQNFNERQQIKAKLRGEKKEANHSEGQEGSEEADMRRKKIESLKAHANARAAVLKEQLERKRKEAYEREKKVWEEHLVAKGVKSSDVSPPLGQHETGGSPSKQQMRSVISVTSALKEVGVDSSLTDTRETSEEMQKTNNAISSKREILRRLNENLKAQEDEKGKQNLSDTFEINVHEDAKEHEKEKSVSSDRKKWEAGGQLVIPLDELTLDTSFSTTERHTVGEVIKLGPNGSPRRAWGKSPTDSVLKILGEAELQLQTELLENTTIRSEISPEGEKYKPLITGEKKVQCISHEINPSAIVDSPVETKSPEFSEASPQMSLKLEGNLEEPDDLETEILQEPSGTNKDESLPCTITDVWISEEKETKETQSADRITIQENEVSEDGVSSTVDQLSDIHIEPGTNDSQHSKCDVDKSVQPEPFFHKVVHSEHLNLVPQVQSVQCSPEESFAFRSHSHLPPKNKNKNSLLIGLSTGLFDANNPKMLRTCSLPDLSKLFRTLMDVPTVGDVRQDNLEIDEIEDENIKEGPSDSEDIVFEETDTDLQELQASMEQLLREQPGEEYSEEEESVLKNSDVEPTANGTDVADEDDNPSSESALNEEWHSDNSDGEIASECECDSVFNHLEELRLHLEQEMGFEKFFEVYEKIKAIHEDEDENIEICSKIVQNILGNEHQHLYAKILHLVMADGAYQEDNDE
# [13] = molecular target: T5, Serine/threonine-protein kinase Nek1 (Homo sapiens); details: at 1 µM
# [14] = molecular target: T6, Serine/threonine-protein kinase Nek2 (Homo sapiens) (UniProt P51955); details: at 0.1 µM
# T6 sequence (whole entry): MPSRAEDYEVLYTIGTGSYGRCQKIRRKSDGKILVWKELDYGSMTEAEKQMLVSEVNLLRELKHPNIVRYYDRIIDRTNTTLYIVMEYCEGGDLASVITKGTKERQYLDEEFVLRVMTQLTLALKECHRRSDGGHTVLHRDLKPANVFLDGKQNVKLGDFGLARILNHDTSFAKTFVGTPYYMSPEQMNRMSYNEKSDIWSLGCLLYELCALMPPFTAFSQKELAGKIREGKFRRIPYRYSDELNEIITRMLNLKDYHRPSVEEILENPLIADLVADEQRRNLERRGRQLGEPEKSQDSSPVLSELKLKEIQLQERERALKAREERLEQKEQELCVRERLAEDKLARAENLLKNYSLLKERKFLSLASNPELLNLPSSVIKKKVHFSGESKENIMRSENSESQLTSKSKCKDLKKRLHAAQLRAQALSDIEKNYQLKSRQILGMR
# [15] = molecular target: T6, Serine/threonine-protein kinase Nek2 (Homo sapiens); details: at 1 µM
# [16] = molecular target: Serine/threonine-protein kinase Nek6 (Homo sapiens) (UniProt Q9HC98); details: at 0.1 µM
# [17] = molecular target: Serine/threonine-protein kinase Nek6 (Homo sapiens) (UniProt Q9HC98); details: at 1 µM
# [18] = molecular target: Serine/threonine-protein kinase Nek7 (Homo sapiens) (UniProt Q8TDX7); details: at 0.1 µM
# [19] = molecular target: Serine/threonine-protein kinase Nek7 (Homo sapiens) (UniProt Q8TDX7); details: at 1 µM
# [20] = molecular target: T7, Serine/threonine-protein kinase Nek9 (Homo sapiens) (UniProt Q8TD19); details: at 0.1 µM;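 further: reported value is the mean percent inhibition of NEK9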
# T7 sequence (whole entry): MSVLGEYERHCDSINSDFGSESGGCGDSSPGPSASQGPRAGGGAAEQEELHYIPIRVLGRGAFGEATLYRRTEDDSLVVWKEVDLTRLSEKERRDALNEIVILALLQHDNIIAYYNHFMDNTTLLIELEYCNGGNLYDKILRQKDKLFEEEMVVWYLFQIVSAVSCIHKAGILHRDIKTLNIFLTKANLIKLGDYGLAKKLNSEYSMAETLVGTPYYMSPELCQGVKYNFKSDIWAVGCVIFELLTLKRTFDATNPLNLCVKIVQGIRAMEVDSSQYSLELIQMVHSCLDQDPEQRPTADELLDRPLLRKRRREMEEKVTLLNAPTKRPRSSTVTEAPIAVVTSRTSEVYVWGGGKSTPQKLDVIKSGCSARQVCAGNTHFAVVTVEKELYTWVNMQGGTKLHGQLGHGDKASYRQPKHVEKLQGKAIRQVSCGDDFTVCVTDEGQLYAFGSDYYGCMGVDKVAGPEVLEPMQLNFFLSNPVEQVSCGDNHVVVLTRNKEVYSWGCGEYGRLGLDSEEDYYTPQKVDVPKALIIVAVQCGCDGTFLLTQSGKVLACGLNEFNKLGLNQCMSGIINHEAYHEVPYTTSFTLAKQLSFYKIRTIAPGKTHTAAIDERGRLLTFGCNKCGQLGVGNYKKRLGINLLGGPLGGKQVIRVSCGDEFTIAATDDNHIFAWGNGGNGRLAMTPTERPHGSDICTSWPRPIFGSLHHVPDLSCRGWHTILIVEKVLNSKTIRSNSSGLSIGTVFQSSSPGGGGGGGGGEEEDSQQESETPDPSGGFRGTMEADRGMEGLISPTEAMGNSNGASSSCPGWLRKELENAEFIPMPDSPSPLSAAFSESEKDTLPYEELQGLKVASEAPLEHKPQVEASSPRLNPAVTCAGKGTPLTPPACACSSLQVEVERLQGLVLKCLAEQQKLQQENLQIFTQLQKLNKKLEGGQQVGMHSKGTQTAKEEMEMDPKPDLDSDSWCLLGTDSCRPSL
# Sequence of Serine/threonine-protein kinase Nek7 (Homo sapiens) (Q8TDX7 whole entry, looked up): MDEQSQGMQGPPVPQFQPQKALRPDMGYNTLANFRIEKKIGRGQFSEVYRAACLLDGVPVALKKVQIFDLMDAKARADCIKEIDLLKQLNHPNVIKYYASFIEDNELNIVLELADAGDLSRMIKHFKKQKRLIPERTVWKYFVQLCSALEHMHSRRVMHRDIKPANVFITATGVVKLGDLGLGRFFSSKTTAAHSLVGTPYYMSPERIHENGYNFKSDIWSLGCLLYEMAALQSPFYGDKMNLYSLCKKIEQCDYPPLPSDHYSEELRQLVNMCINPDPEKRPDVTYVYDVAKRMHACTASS
# Sequence of Casein kinase II subunit alpha (Homo sapiens) (P68400 whole entry, looked up): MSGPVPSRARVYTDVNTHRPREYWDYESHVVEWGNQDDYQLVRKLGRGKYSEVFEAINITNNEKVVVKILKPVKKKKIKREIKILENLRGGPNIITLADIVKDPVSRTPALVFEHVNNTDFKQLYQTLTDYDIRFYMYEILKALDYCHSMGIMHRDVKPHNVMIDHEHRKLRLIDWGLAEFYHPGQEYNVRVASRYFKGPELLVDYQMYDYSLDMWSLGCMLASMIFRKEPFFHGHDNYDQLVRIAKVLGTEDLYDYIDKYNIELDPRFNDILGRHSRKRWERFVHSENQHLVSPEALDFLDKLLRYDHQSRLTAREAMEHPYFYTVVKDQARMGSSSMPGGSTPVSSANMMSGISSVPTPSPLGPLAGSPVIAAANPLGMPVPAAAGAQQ
# Sequence of Serine/threonine-protein kinase Nek6 (Homo sapiens) (Q9HC98 whole entry): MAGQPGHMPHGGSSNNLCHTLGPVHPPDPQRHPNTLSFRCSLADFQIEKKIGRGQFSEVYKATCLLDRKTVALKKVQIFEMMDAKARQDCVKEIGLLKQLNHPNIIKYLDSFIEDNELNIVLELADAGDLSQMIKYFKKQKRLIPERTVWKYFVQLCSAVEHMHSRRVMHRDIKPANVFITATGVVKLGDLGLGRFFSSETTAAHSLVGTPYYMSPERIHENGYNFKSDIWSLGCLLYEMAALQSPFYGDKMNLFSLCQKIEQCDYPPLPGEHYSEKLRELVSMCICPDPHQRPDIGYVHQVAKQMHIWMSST
# Sequence of Sphingosine kinase 1 (Homo sapiens) (Q9NYA1 whole entry): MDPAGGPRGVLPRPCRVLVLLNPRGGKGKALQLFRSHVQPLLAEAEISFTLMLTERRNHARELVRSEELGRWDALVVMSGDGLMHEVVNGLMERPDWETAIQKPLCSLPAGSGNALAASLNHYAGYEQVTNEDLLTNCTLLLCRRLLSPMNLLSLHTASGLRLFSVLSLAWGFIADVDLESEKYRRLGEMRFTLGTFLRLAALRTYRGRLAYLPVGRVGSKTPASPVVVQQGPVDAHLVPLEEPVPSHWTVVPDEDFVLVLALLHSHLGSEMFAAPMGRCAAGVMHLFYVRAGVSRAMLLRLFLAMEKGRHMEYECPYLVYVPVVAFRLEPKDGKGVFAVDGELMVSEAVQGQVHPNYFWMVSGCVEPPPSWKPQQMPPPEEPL
smiles,measurement,setting,value
COc1cc2ncn(-c3cc(O[C@@H](C)c4ccccc4Cl)c(C(N)=O)s3)c2cc1OC,inhibition,[1],-1.61%
same,inhibition,[2],-0.7%
same,inhibition,[3],0%
same,inhibition,[4],6.99%
same,inhibition,[5],3.34%
same,inhibition,[6],4.16%
same,inhibition,[7],8.5%
same,inhibition,[8],6.47%
same,inhibition,[9],4.88%
same,inhibition,[10],5.3%
same,inhibition,[11],7.74%
same,inhibition,[12],4.69%
same,inhibition,[13],19.3%
same,inhibition,[14],5.52%
same,inhibition,[15],10.4%
same,inhibition,[16],1.03%
same,inhibition,[17],0.67%
same,inhibition,[18],3.47%
same,inhibition,[19],4.57%
same,inhibition,[20],7.99%
